The values below come from PMC4336329 (PLoS ONE, 2015).

Hit rate of the full screen: of about 310,000 compounds, about 14,000 (4.5%) showed an effect of 50% or more. Effects have a minus sign here. The sample as a whole holds a higher share of strong results than the screen did.
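Also: peak tail current of the secondary pulse compared with the same well before compound.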

Sequence of human ether-à-go-go-related gene (hERG) potassium channel (Q12809 whole entry, looked up): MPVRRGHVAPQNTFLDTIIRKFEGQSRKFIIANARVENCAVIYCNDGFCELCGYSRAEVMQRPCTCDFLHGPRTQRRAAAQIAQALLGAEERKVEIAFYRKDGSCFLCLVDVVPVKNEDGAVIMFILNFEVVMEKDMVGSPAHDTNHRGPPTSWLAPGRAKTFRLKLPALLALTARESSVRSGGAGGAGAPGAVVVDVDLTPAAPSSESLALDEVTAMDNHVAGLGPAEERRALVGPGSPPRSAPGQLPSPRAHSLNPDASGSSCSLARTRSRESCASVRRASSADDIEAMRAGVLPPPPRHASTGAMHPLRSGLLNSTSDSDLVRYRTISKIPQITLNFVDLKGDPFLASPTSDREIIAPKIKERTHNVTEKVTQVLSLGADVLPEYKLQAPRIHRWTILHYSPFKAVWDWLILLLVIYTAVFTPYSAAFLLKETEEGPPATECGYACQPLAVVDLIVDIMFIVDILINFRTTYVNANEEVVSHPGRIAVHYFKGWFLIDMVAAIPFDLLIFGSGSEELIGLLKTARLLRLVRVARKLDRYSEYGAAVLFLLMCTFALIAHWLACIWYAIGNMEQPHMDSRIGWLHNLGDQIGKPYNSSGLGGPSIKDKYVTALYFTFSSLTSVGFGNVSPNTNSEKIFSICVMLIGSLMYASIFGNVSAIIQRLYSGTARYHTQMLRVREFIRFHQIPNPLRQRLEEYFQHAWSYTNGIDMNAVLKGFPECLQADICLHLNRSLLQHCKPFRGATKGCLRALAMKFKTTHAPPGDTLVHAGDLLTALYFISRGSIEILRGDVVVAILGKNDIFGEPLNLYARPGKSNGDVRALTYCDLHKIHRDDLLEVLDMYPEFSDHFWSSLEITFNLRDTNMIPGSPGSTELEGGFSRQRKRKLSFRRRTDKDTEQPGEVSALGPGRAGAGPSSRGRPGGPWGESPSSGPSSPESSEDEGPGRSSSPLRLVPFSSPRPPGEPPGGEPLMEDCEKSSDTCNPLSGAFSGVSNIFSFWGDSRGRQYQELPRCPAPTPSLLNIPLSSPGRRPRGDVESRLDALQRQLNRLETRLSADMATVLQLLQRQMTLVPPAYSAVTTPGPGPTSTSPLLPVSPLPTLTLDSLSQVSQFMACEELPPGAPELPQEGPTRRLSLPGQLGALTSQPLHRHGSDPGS

The assay addresses human ether-à-go-go-related gene (hERG) potassium channel (human, UniProt Q12809). In words: primary screen, population patch clamp on CHO cells stably expressing hERG; higher = less effect of the substance.
Regarding `CCOC(=O)N1CCC(N2Cc3cccc(C(=O)O)c3C2=O)CC1`, the “hERG current change (%, negative = inhibition) at 10uM” value is -23.6%.
Consider `COc1ccc(S(=O)(=O)N2CCC3(CC2)CC(=O)c2ccccc2O3)cc1C`, for which the “hERG current change (%, negative = inhibition) at 10uM” value is reported as -3.6%.
For `CCOc1cc(S(=O)(=O)n2cnc(C)c2)ccc1Cl` the value was -8.24%; for `CCN(CC(=O)NCc1cccs1)S(=O)(=O)c1c(F)cccc1F`, 0.594%; for `N#C/C(=C\c1ccc(N2CCCCC2)o1)C(N)=O`, 7.71%.
For `O=C(NCc1ccccn1)c1cc(-c2ccncc2)nc2ccccc12` the value was -25.6%.
For `CCn1c(COc2ccc(=O)n(-c3ccccc3)n2)nnc1SCc1ccc(C)cc1` the value was -59.9%; for `CC1CN(CC(=O)Nc2cccc(C(=O)Nc3cccc(C(F)(F)F)c3)c2)CC(C)O1` (stereo not shown), -54.3%; for `O=C(c1ccco1)N1CCN(c2ncnc3scc(-c4ccccc4)c23)CC1`, -64.5%.
Consider `CCOc1ccc(-c2nc(CN3CCCC(C(=O)N4CCOCC4)C3)c(C)o2)cc1` (stereo not shown), for which the “hERG current change (%, negative = inhibition) at 10uM” value is -26.5%.
Take `Cn1c(COc2ccccc2O)[n+](C)c2ccccc21.[Br-]`: the “hERG current change (%, negative = inhibition) at 10uM” value is 15.8%.
As for `CC1CCN(S(=O)(=O)N2CCC(C(=O)NCCc3ccccc3)CC2)CC1`, the “hERG current change (%, negative = inhibition) at 10uM” value is listed as 2.8%.
On to `COc1ccc(CC(=O)Nc2cc(C)on2)cc1OC`, for which the “hERG current change (%, negative = inhibition) at 10uM” value is 2.2%.
In the case of `CC(=O)c1ccc(OCc2cc(C(=O)NCCc3ccc(Cl)cc3)no2)cc1`, the “hERG current change (%, negative = inhibition) at 10uM” value was -29.7%.
Consider `CC1CCN(S(=O)(=O)c2ccc3c(c2)N(CC(=O)NCCCN2CCCCC2C)C(=O)CS3)CC1` (stereo not shown), for which the “hERG current change (%, negative = inhibition) at 10uM” value was 0.668%.
For `O=C(COc1ccc(Cl)cc1)Nc1cccc(-c2ccc3nncn3n2)c1`, the “hERG current change (%, negative = inhibition) at 10uM” value is -51.9%.
Take `CC(C)c1ccc(/C=N\NC(=O)c2ccc(Cn3cccn3)o2)cc1`: the “hERG current change (%, negative = inhibition) at 10uM” value is -42%.
For `O=C(CN1CCN(C(=O)c2ccccc2)CC1)Nc1ncc(Br)cc1Br` the value was -78.1%; for `Cc1ccccc1-n1nc(C)c2c1N=C1C(Cl)=CC(Cl)=CN1C2c1ccc(C(=O)O)cc1` (stereo not shown), 11.9%; for `COc1ccc(N(CC(O)CN2C(=O)NC(C)(C)C2=O)S(=O)(=O)c2ccc(C)cc2)cc1` (stereo not shown), -11.6%.
Consider `Cc1ccc2c(c1)cc(CN(Cc1cccnc1)C(=O)c1ccccc1)c1nnnn12`, for which the “hERG current change (%, negative = inhibition) at 10uM” value was -78%.
Turning to `O=C(CSc1n[nH]c(=O)n1Cc1ccco1)c1ccc2c(c1)OCCO2`, the “hERG current change (%, negative = inhibition) at 10uM” value is reported as 15%.
For `Cc1cccc(Cn2c(N3CCCCC3C)nc3c2c(=O)[nH]c(=O)n3C)c1` (stereo not shown) the value was -57%; for `Cc1cccn2c(=O)nc(SCC(=O)NCc3ccc4c(c3)OCO4)nc12`, -27.1%.
In the case of `COc1ccccc1CNC(=O)CC(C)c1ccccc1` (stereo not shown), the “hERG current change (%, negative = inhibition) at 10uM” value came out at 4.63%.
Regarding `CC1(C)CCC(=O)C=C1Nc1ccc(F)c(Cl)c1`, the “hERG current change (%, negative = inhibition) at 10uM” value was 7.56%.
On to `Cc1ccc(-c2cc(-c3ccccc3)c(C#N)c(Br)n2)cc1`, for which the “hERG current change (%, negative = inhibition) at 10uM” value is listed as -4.18%.
For `CCOc1ccc(NC(=S)NCCCc2ccccc2)cc1` the value was -12.4%; for `O=C(O)c1cccnc1Cl`, 10.7%.
With `Cc1csc(N2CCCC2c2nc3cc(C(F)(F)F)ccc3n2CCOCCO)n1` (stereo not shown), the “hERG current change (%, negative = inhibition) at 10uM” value is -69.1%.
Regarding `O=c1c2ccccc2nc2c3ccccc3c(NCc3ccccn3)nn12`, the “hERG current change (%, negative = inhibition) at 10uM” value is -13.5%.
Regarding `CCOC(=O)C1(Cc2ccccc2)CCN(Cc2ccc(COC)o2)CC1`, the “hERG current change (%, negative = inhibition) at 10uM” value is -19.1%.
Regarding `CSc1ccccc1OCc1cc(C(=O)NCc2csc(C(C)C)n2)no1`, the “hERG current change (%, negative = inhibition) at 10uM” value came to -9.57%.
In the case of `O=C(CC(c1ccccc1)c1cc(Cl)ccc1O)NCCCN1CCOCC1` (stereo not shown), the “hERG current change (%, negative = inhibition) at 10uM” value is recorded as -50%.
In the case of `CCOc1ccc2nc(NCCNC(=O)c3cc(OC)c(OC)c(OC)c3)c(C#N)cc2c1`, the “hERG current change (%, negative = inhibition) at 10uM” value is on record as 5.24%.
As to `COc1ccc2c(=O)c3c(=O)n(Cc4ccco4)c(-c4cc(OC)c(OC)c(OC)c4)nc3oc2c1`, the “hERG current change (%, negative = inhibition) at 10uM” value was -16%.
For `Cc1cc(=O)oc2ccc(OCC(=O)O)cc12` the value was 16.1%; for `OCCN1CCN(c2ncnc3c2c(-c2ccccc2)cn3-c2ccc(Br)cc2)CC1`, -15.2%; for `CCCCn1c(O)c(/C=C/C=C/C=Nc2ccccc2)sc1=S`, 31%.
In the case of `CC1CC(C)CN(CCCNC(=O)Cc2c(C(=O)O)n(C)c3ccccc23)C1` (stereo not shown), the “hERG current change (%, negative = inhibition) at 10uM” value is recorded as -15.9%.
For `CCN(Cc1ccccc1OC)CC1CCCN(CCc2cccc(OC)c2)C1` (stereo not shown), the “hERG current change (%, negative = inhibition) at 10uM” value is -43.6%.
Regarding `Cc1ccc(S(=O)(=O)Nc2ccc3c(c2)nc(CCN2CCOCC2)n3C)cc1`, the “hERG current change (%, negative = inhibition) at 10uM” value is given as -17.2%.
Consider `Cc1ccc(CCN2CC(C(=O)NCc3ccc4c(c3)OCO4)CC2=O)cc1` (stereo not shown), for which the “hERG current change (%, negative = inhibition) at 10uM” value is -37.2%.
